Structures can show the parent of a compound that is named as a salt. ± gives the uncertainty stated by the source.

For this test, the system named is Caenorhabditis elegans N2. Put plainly: food intake (mean delta OD600 / animal over 72 h) with 50 uM loxapine co-treatment (OD600 units per animal); higher = more food eaten (less suppression of loxapine-induced hyperphagia). To be noted: first compound 33 µM, loxapine concentration 50 µM. The procedure:
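C. elegans N2 adults (FUDR-sterilised, day 1) in 96-well plates fed gamma-irradiated bacteria. Each library drug (MedChemExpress FDA-approved library) at 33 uM was combined with loxapine at 50 uM. Food intake was measured as bacterial clearance: the change in OD600 from day 1 to 72 h, normalised per animal (mean over 14-21 wells of about 10-12 worms). Drugs flagged for bacterial lysis or sickness were excluded by the authors.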
Turning to `CC(C)NCC(O)COc1ccc(CCOCC2CC2)cc1` (stereo not given) [betaxolol] + CN1CCN(C2=Nc3ccccc3Oc3ccc(Cl)cc32)CC1 [loxapine], the food intake worked out at 0.0265 ± 0.0022. With `CCCS(=O)(=O)Nc1ccc(F)c(C(=O)c2c[nH]c3ncc(-c4ccc(Cl)cc4)cc23)c1F` [vemurafenib] + CN1CCN(C2=Nc3ccccc3Oc3ccc(Cl)cc32)CC1 [loxapine] the figure was 0.012 ± 0.0047; with `CN1C(C(=O)Nc2ccccn2)=C(O)c2ccccc2S1(=O)=O` [piroxicam] + CN1CCN(C2=Nc3ccccc3Oc3ccc(Cl)cc32)CC1 [loxapine], 0.0225 ± 0.0032; with `Cc1cn([C@@H]2C[C@@H](O)[C@H](CO)O2)c(=O)[nH]c1=O` [telbivudine] + CN1CCN(C2=Nc3ccccc3Oc3ccc(Cl)cc32)CC1 [loxapine], 0.0219 ± 0.0023. For `CN(C)CCOC(c1ccccc1)c1ccccc1.Cn1c(=O)c2[nH]c(Cl)nc2n(C)c1=O` [dimenhydrinate] + CN1CCN(C2=Nc3ccccc3Oc3ccc(Cl)cc32)CC1 [loxapine] the value was 0.0239 ± 0.0029; for `CC1(C)O[C@@H]2C[C@H]3[C@@H]4CCC5=CC(=O)C=C[C@]5(C)[C@@]4(F)[C@@H](O)C[C@]3(C)[C@]2(C(=O)CO)O1` [triamcinolone (acetonide)] + CN1CCN(C2=Nc3ccccc3Oc3ccc(Cl)cc32)CC1 [loxapine], 0.0224 ± 0.0033; for `CCOc1ccccc1OCCN[C@H](C)Cc1ccc(OC)c(S(N)(=O)=O)c1` [tamsulosin] + CN1CCN(C2=Nc3ccccc3Oc3ccc(Cl)cc32)CC1 [loxapine], 0.022 ± 0.0032.

Regarding `O=C([O-])c1ccccc1O.[Na+]` [sodium salicylate] + CN1CCN(C2=Nc3ccccc3Oc3ccc(Cl)cc32)CC1 [loxapine], the food intake is 0.0224 ± 0.0057.

For `COc1ccc2[nH]c([S@@+]([O-])Cc3ncc(C)c(OC)c3C)nc2c1` [Esomeprazole (magnesium trihydrate)] + CN1CCN(C2=Nc3ccccc3Oc3ccc(Cl)cc32)CC1 [loxapine], the food intake came out at 0.0226 ± 0.0041. For `Cc1nc(C)c(Cl)c(O)c1Cl` [clopidol] + CN1CCN(C2=Nc3ccccc3Oc3ccc(Cl)cc32)CC1 [loxapine] the value was 0.0241 ± 0.0032. For `CC(CCc1ccccc1)NCC(O)c1ccc(O)c(C(N)=O)c1` (stereo not given) [labetalol (hydrochloride)] + CN1CCN(C2=Nc3ccccc3Oc3ccc(Cl)cc32)CC1 [loxapine] the value was 0.0213 ± 0.0075; for `O=NN(CCCl)C(=O)NC1CCCCC1` [Lomustine] + CN1CCN(C2=Nc3ccccc3Oc3ccc(Cl)cc32)CC1 [loxapine], 0.0248 ± 0.0039. Regarding `CCCCNc1ccc(C(=O)OCCN(C)C)cc1` [tetracaine (hydrochloride)] + CN1CCN(C2=Nc3ccccc3Oc3ccc(Cl)cc32)CC1 [loxapine], the food intake is 0.0236 ± 0.0037.

`Cc1ccc(C)c(OCCCC(C)(C)C(=O)O)c1` [Gemfibrozil] + CN1CCN(C2=Nc3ccccc3Oc3ccc(Cl)cc32)CC1 [loxapine]: the food intake stood at 0.0247 ± 0.0069. For `NS(=O)(=O)c1ccc(C(=O)O)cc1` [carzenide] + CN1CCN(C2=Nc3ccccc3Oc3ccc(Cl)cc32)CC1 [loxapine] the value was 0.0251 ± 0.0067; for `O=C1N=C(O)NC1(c1ccccc1)c1ccccc1` [phenytoin (sodium)] + CN1CCN(C2=Nc3ccccc3Oc3ccc(Cl)cc32)CC1 [loxapine], 0.0233 ± 0.0031. For `O=C1CCc2cc(OCCCCc3nnnn3C3CCCCC3)ccc2N1` [cilostazol] + CN1CCN(C2=Nc3ccccc3Oc3ccc(Cl)cc32)CC1 [loxapine] the value was 0.0227 ± 0.0031. As to `O=c1n(CCCN2CCN(c3cccc(Cl)c3)CC2)nc2ccccn12` [trazodone (hydrochloride)] + CN1CCN(C2=Nc3ccccc3Oc3ccc(Cl)cc32)CC1 [loxapine], the food intake worked out at 0.0285 ± 0.035.

For the compound `CC[C@@H]([C@H](C)O)n1ncn(-c2ccc(N3CCN(c4ccc(OC[C@@H]5CO[C@@](Cn6cncn6)(c6ccc(F)cc6F)C5)cc4)CC3)cc2)c1=O` [Posaconazole] + CN1CCN(C2=Nc3ccccc3Oc3ccc(Cl)cc32)CC1 [loxapine], the food intake stood at 0.023 ± 0.0056. For `CC(C)(C)C(=O)OCOP(=O)(COCCn1cnc2c(N)ncnc21)OCOC(=O)C(C)(C)C` [Adefovir dipivoxil] + CN1CCN(C2=Nc3ccccc3Oc3ccc(Cl)cc32)CC1 [loxapine] the value was 0.0231 ± 0.0029; for `CN1CCC[C@H]1c1cccnc1` [L-nicotine] + CN1CCN(C2=Nc3ccccc3Oc3ccc(Cl)cc32)CC1 [loxapine], 0.0212 ± 0.0058.

With `Cc1cccc(C)c1OCC(=O)N[C@@H](Cc1ccccc1)[C@@H](O)C[C@H](Cc1ccccc1)NC(=O)[C@H](C(C)C)N1CCCNC1=O` [lopinavir] + CN1CCN(C2=Nc3ccccc3Oc3ccc(Cl)cc32)CC1 [loxapine], the food intake amounted to 0.0209 ± 0.0084. For `CN(C)[C@@H]1C(O)=C(C(N)=O)C(=O)[C@@]2(O)C(O)=C3C(=O)c4c(O)ccc(Cl)c4[C@@H](O)[C@H]3C[C@@H]12` [demeclocycline (hydrochloride)] + CN1CCN(C2=Nc3ccccc3Oc3ccc(Cl)cc32)CC1 [loxapine] the value was 0.0207 ± 0.0035; for `CC(=O)OCC(=O)[C@@]1(O)CC[C@H]2[C@@H]3CCC4=CC(=O)CC[C@]4(C)[C@H]3C(=O)C[C@@]21C` [cortisone (acetate)] + CN1CCN(C2=Nc3ccccc3Oc3ccc(Cl)cc32)CC1 [loxapine], 0.0231 ± 0.0059. As for `O=C(Nc1c(Cl)cncc1Cl)c1ccc(OC(F)F)c(OCC2CC2)c1` [roflumilast] + CN1CCN(C2=Nc3ccccc3Oc3ccc(Cl)cc32)CC1 [loxapine], the food intake is 0.0214 ± 0.0055. For `CCCC(=O)Nc1ncnc2c1ncn2[C@@H]1O[C@@H]2COP(=O)(O)O[C@H]2[C@H]1OC(=O)CCC` [bucladesine (calcium salt)] + CN1CCN(C2=Nc3ccccc3Oc3ccc(Cl)cc32)CC1 [loxapine] the value was 0.022 ± 0.0033; for `Cc1cc(C)cc(OCC2CNC(=O)O2)c1` (stereo not given) [metaxalone] + CN1CCN(C2=Nc3ccccc3Oc3ccc(Cl)cc32)CC1 [loxapine], 0.0236 ± 0.003; for `NNc1nncc2ccccc12` [hydralazine (hydrochloride)] + CN1CCN(C2=Nc3ccccc3Oc3ccc(Cl)cc32)CC1 [loxapine], 0.022 ± 0.017. For `CO/N=C(\C(=O)N[C@@H]1C(=O)N2C(C(=O)O)=C(CSC(=O)c3ccco3)CS[C@H]12)c1csc(N)n1` [ceftiofur (sodium)] + CN1CCN(C2=Nc3ccccc3Oc3ccc(Cl)cc32)CC1 [loxapine] the value was 0.0225 ± 0.0037. For `Cn1c(=O)c2nc[nH]c2n(C)c1=O` [theophylline] + CN1CCN(C2=Nc3ccccc3Oc3ccc(Cl)cc32)CC1 [loxapine] the value was 0.00971 ± 0.011; for `[F-].[Na+]` [sodium fluoride] + CN1CCN(C2=Nc3ccccc3Oc3ccc(Cl)cc32)CC1 [loxapine], 0.0241 ± 0.0018; for `N=C(N)NC(=N)NCCc1ccccc1` [Phenformin (hydrochloride)] + CN1CCN(C2=Nc3ccccc3Oc3ccc(Cl)cc32)CC1 [loxapine], 0.0236 ± 0.0019. For the compound `Clc1ccc(COC(Cn2ccnc2)c2ccc(Cl)cc2Cl)c(Cl)c1` (stereo not given) [miconazole (nitrate)] + CN1CCN(C2=Nc3ccccc3Oc3ccc(Cl)cc32)CC1 [loxapine], the food intake was determined as 0.0169 ± 0.005. For `O=C(O)CCCCCCCC(=O)O` [azelaic acid] + CN1CCN(C2=Nc3ccccc3Oc3ccc(Cl)cc32)CC1 [loxapine] the value was 0.0259 ± 0.018; for `CCOC(=O)[C@H](CCc1ccccc1)N[C@@H](C)C(=O)N1Cc2ccccc2C[C@H]1C(=O)O` [quinapril (hydrochloride)] + CN1CCN(C2=Nc3ccccc3Oc3ccc(Cl)cc32)CC1 [loxapine], 0.0212 ± 0.003.

With `CC1CNc2c(cccc2S(=O)(=O)N[C@@H](CCCNC(=N)N)C(=O)N2CC[C@@H](C)C[C@@H]2C(=O)O)C1` (stereo not given in full) [argatroban (monohydrate)] + CN1CCN(C2=Nc3ccccc3Oc3ccc(Cl)cc32)CC1 [loxapine], the food intake stood at 0.0229 ± 0.002. With `CN1C2=CC(=O)/C(=N\NC(N)=O)C=C2CC1S(=O)(=O)O` (stereo not given) [carbazochrome (sodium sulfonate)] + CN1CCN(C2=Nc3ccccc3Oc3ccc(Cl)cc32)CC1 [loxapine] the figure was 0.0296 ± 0.0057; with `C[C@H](Cn1cnc2c(N)ncnc21)OCP(=O)(O)O` [tenofovir] + CN1CCN(C2=Nc3ccccc3Oc3ccc(Cl)cc32)CC1 [loxapine], 0.0219 ± 0.0044; with `C[N+](C)(C)CCCCCC[N+](C)(C)C` [hexamethonium (bromide)] + CN1CCN(C2=Nc3ccccc3Oc3ccc(Cl)cc32)CC1 [loxapine], 0.0215 ± 0.0099. With `Nc1nc2c(ncn2COC(CO)CO)c(=O)[nH]1` [ganciclovir] + CN1CCN(C2=Nc3ccccc3Oc3ccc(Cl)cc32)CC1 [loxapine] the figure was 0.0236 ± 0.0019.

Values taken from the supplement of paper PMC6288085.
